For ten compounds, growth inhibition results are on record in PubChem BioAssay (NCI).

This is part of a sample that, as a whole, favours compounds with a hit. Of some 79,000 tested, about 15% had one in any assay. Values without a mark were called inactive. Calls of active or inactive are those of the source. Rule as the data show it: active = growth inhibition above about 70%; inactive = the rest.

Assay [1] is described as follows: NCI Yeast Anticancer Drug Screen. Data for the rad50 strain (AID 155).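 Also: 0% = growth of vehicle-only cultures of the same strain.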 The following applies: S. cerevisiae rad50 strain growth inhibition, hits give high values. The procedure, abridged: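 Cells are treated with compound, grown, and their growth is then scored against vehicle-only cultures of the same repair-deficient yeast strain.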
Assay [2] in a line: NCI Yeast Anticancer Drug Screen. Data for the mec2-1 strain (AID 157). Particulars: S. cerevisiae mec2-1 strain, hits give high values. The procedure, abridged: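 Compounds were applied to mec2-1 yeast cells. Their growth was then compared with that of vehicle-treated cultures to give growth inhibition.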
The nature of assay [3]: NCI Yeast Anticancer Drug Screen. Data for the sgs1 mgt1 strain (AID 161).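 Also: 0% = growth of cultures given vehicle only.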 Particulars: S. cerevisiae sgs1 mgt1 strain, hits give high values. A digest of the protocol:
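Percent growth inhibition was derived by comparing compound-exposed mutant yeast with vehicle-exposed cultures. The strain carries alterations in DNA damage repair.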

A short description of assay [4]: NCI Yeast Anticancer Drug Screen. Data for the cln2 rad14 strain (AID 165).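 Also: 0% = growth equal to vehicle treated cultures.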 The following applies: S. cerevisiae cln2 rad14 strain, hits give high values. A digest of the protocol: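 Strain: cln2 rad14 yeast, altered in cell cycle control and DNA damage repair. Read-out: growth inhibition vs vehicle.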
Assay [5] can be described thus: NCI Yeast Anticancer Drug Screen. Data for the bub3 strain (AID 167). The following applies: S. cerevisiae bub3 mutant strain, hits give high values. The procedure, abridged: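 Part of a panel of yeast mutants defective in DNA damage repair or cell cycle regulation. Each strain is grown with compound, and inhibition is calculated relative to solvent-treated cultures.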

Assay [6] in a line: NCI Yeast Anticancer Drug Screen. Data for the mlh1 rad18 strain (AID 175). The following applies: S. cerevisiae mlh1 rad18 strain growth inhibition, hits give high values. The procedure, abridged: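 A repair-deficient yeast strain is exposed to test compound, and growth is scored relative to vehicle-treated controls.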
[7] abbreviates: at 5.0 µM (retest, dose inferred, filed as 0.5).
Where [8] appears, read: at 50.0 µM (retest, dose inferred, filed as 5.0).

Turning to `CC[CH2][Pb]([CH2]CC)([CH2]CC)[NH]S(=O)(=O)c1ccc(C)cc1`, the growth inhibition was 99% (active) in assay [1] (setting [7]); 99% (active) in assay [1] (setting [8]); 99.5% (active) in assay [1] (at 50.0 µM); 99% (active) in assay [2] (setting [7]); 100% (active) in assay [2] (setting [8]); 99.7% (active) in assay [2] (at 50.0 µM). In addition, the growth inhibition in assay [3] (setting [7]) is 99% (active); in assay [3] (setting [8]), 99% (active); in assay [3] (at 50.0 µM), 99.6% (active); in assay [4] (setting [7]), 98% (active); in assay [4] (setting [8]), 99% (active); in assay [4] (at 50.0 µM), 97.9% (active). Further, the growth inhibition was 100% (active) in assay [5] (setting [7]); 100% (active) in assay [5] (setting [8]); 99.5% (active) in assay [5] (at 50.0 µM); 99% (active) in assay [6] (setting [7]); 100% (active) in assay [6] (setting [8]); 99.5% (active) in assay [6] (at 50.0 µM).
For the compound `CCc1c[c]([Hg][Cl])c(CC)c(CC)c1CC`, the growth inhibition was 5% in assay [1] (setting [7]); 99% (active) in assay [1] (setting [8]); 99.4% (active) in assay [1] (at 50.0 µM); 68% in assay [2] (setting [7]); 99% (active) in assay [2] (setting [8]); 99.7% (active) in assay [2] (at 50.0 µM). The growth inhibition in assay [3] (setting [7]) was 40%; in assay [3] (setting [8]), 100% (active); in assay [3] (at 50.0 µM), 99.7% (active); in assay [4] (setting [7]) it was 2%; in assay [4] (setting [8]), 90% (active); in assay [4] (at 50.0 µM), 23.7%. In addition, the growth inhibition in assay [5] (setting [7]) was 7%; in assay [5] (setting [8]), 99% (active); in assay [5] (at 50.0 µM) it was 16.1%; in assay [6] (setting [7]) it was 35%; in assay [6] (setting [8]) it was 99% (active); in assay [6] (at 50.0 µM), 98.6% (active).
Take `O=[N+]([O-])/C=C\c1ccccc1`: the growth inhibition in assay [1] (setting [7]) was 65%; in assay [1] (setting [8]), 99% (active); in assay [1] (at 50.0 µM), 92.8% (active); in assay [2] (setting [7]), 17%; in assay [2] (setting [8]), 99% (active); in assay [2] (at 50.0 µM), 95.2% (active). Further, the growth inhibition in assay [3] (setting [7]) is 20%; in assay [3] (setting [8]), 99% (active); in assay [3] (at 50.0 µM), 91.8% (active); in assay [4] (setting [7]) it was 14%; in assay [4] (setting [8]), 99% (active); in assay [4] (at 50.0 µM) it was 82.7% (active). Further, the growth inhibition in assay [5] (setting [7]) is 39%; in assay [5] (setting [8]), 99% (active); in assay [5] (at 50.0 µM), 97% (active); in assay [6] (setting [7]), 26%; in assay [6] (setting [8]) it was 99% (active); in assay [6] (at 50.0 µM), 79% (active).
As to `O=[N+]([O-])c1ccc([N+](=O)[O-])c2nsnc12`, the growth inhibition is 98% (active) in assay [1] (setting [7]); 97% (active) in assay [1] (setting [8]); 99.5% (active) in assay [1] (at 50.0 µM); 90% (active) in assay [2] (setting [7]); 98% (active) in assay [2] (setting [8]); 99.5% (active) in assay [2] (at 50.0 µM). Moreover, the growth inhibition was 48% in assay [3] (setting [7]); 99% (active) in assay [3] (setting [8]); 99.3% (active) in assay [3] (at 50.0 µM); 77% (active) in assay [4] (setting [7]); 98% (active) in assay [4] (setting [8]); 99.3% (active) in assay [4] (at 50.0 µM). Besides, the growth inhibition is 98% (active) in assay [5] (setting [7]); 98% (active) in assay [5] (setting [8]); 99.2% (active) in assay [5] (at 50.0 µM); 79% (active) in assay [6] (setting [7]); 97% (active) in assay [6] (setting [8]); 99% (active) in assay [6] (at 50.0 µM).
For `[I][Hg][CH2]C1OCCOC1[CH2][Hg][I]` (stereo not given), the growth inhibition is 1% in assay [1] (setting [7]); 3% in assay [1] (setting [8]); 99.5% (active) in assay [1] (at 50.0 µM); -39% in assay [2] (setting [7]); 2% in assay [2] (setting [8]); 99.7% (active) in assay [2] (at 50.0 µM). Further, the growth inhibition in assay [3] (setting [7]) is -1%; in assay [3] (setting [8]), 2%; in assay [3] (at 50.0 µM) it was 99.5% (active); in assay [4] (setting [7]), -2%; in assay [4] (setting [8]) it was 4%; in assay [4] (at 50.0 µM) it was 99.2% (active). Besides, the growth inhibition in assay [5] (setting [7]) is -8%; in assay [5] (setting [8]), -6%; in assay [5] (at 50.0 µM), 99.5% (active); in assay [6] (setting [7]), -1%; in assay [6] (setting [8]), 3%; in assay [6] (at 50.0 µM) it was 99.2% (active).
Turning to `CN(C)[PH+](N(C)C)N(C)C.CN(C)[PH+](N(C)C)N(C)C.[C-]#[O+].[C-]#[O+].[C-]#[O+].[C-]#[O+].[C-]#[O+].[C-]#[O+].[Co].[Co].[Hg]`, the growth inhibition in assay [1] (setting [7]) is 3%; in assay [1] (setting [8]), 16%; in assay [1] (at 50.0 µM), 98.2% (active); in assay [2] (setting [7]), 3%; in assay [2] (setting [8]), 16%; in assay [2] (at 50.0 µM), 99.7% (active). Further, the growth inhibition in assay [3] (setting [7]) was 1%; in assay [3] (setting [8]), 9%; in assay [3] (at 50.0 µM), 99.6% (active); in assay [4] (setting [7]), -3%; in assay [4] (setting [8]) it was 2%; in assay [4] (at 50.0 µM), 99.2% (active). The growth inhibition in assay [5] (setting [7]) is 2%; in assay [5] (setting [8]), 13%; in assay [5] (at 50.0 µM), 99.5% (active); in assay [6] (setting [7]), 5%; in assay [6] (setting [8]), 20%; in assay [6] (at 50.0 µM) it was 98.8% (active).
Turning to `CCC[CH2][Sn]([CH2]CCC)([O]C(=O)CCC(C)=O)[O]C(=O)CCC(C)=O`, the growth inhibition is 73% (active) in assay [1] (setting [7]); 98% (active) in assay [1] (setting [8]); 87% (active) in assay [1] (at 50.0 µM); 80% (active) in assay [2] (setting [7]); 99% (active) in assay [2] (setting [8]); 91.7% (active) in assay [2] (at 50.0 µM). Besides, the growth inhibition in assay [3] (setting [7]) was 79% (active); in assay [3] (setting [8]), 99% (active); in assay [3] (at 50.0 µM) it was 89.7% (active); in assay [4] (setting [7]), 74% (active); in assay [4] (setting [8]), 99% (active); in assay [4] (at 50.0 µM), 90.3% (active). The growth inhibition in assay [5] (setting [7]) was 89% (active); in assay [5] (setting [8]), 99% (active); in assay [5] (at 50.0 µM) it was 88.4% (active); in assay [6] (setting [7]) it was 81% (active); in assay [6] (setting [8]) it was 98% (active); in assay [6] (at 50.0 µM) it was 91.7% (active).
For the compound `N#CS.[Ag]`, the growth inhibition was 11% in assay [1] (setting [7]); 97% (active) in assay [1] (setting [8]); 60.8% in assay [1] (at 50.0 µM); 10% in assay [2] (setting [7]); 98% (active) in assay [2] (setting [8]); 91.7% (active) in assay [2] (at 50.0 µM). Also, the growth inhibition in assay [3] (setting [7]) was 15%; in assay [3] (setting [8]), 98% (active); in assay [3] (at 50.0 µM), 75.2% (active); in assay [4] (setting [7]) it was 27%; in assay [4] (setting [8]) it was 98% (active); in assay [4] (at 50.0 µM), 32.7%. Also, the growth inhibition is 25% in assay [5] (setting [7]); 98% (active) in assay [5] (setting [8]); 89.5% (active) in assay [5] (at 50.0 µM); -1% in assay [6] (setting [7]); 97% (active) in assay [6] (setting [8]); 89% (active) in assay [6] (at 50.0 µM).
As to `CC1=C(CC/C(C)=C/CCC2(C)CCC([C@H](C)C(=O)O)OO2)C(C)(C)CCC1` (stereo not given in full) (tested in a mixture with another compound), the growth inhibition is 18% in assay [1] (setting [7]); 97% (active) in assay [1] (setting [8]); 90.2% (active) in assay [1] (at 50.0 µM); 39% in assay [2] (setting [7]); 97% (active) in assay [2] (setting [8]); 93% (active) in assay [2] (at 50.0 µM). In addition, the growth inhibition in assay [3] (setting [7]) was 52%; in assay [3] (setting [8]), 96% (active); in assay [3] (at 50.0 µM) it was 93% (active); in assay [4] (setting [7]), 46%; in assay [4] (setting [8]) it was 97% (active); in assay [4] (at 50.0 µM), 90.5% (active). The growth inhibition is 9% in assay [5] (setting [7]); 97% (active) in assay [5] (setting [8]); 92.2% (active) in assay [5] (at 50.0 µM); 51% in assay [6] (setting [7]); 96% (active) in assay [6] (setting [8]); 91.3% (active) in assay [6] (at 50.0 µM).
As for `CCN(CC)CC(=O)c1cc2ccccc2c2ccccc12`, the growth inhibition in assay [1] (setting [7]) was 36%; in assay [1] (setting [8]) it was 97% (active); in assay [1] (at 50.0 µM), 99.3% (active); in assay [2] (setting [7]) it was 14%; in assay [2] (setting [8]), 93% (active); in assay [2] (at 50.0 µM), 92.2% (active). For the same compound, the growth inhibition in assay [3] (setting [7]) is 47%; in assay [3] (setting [8]), 97% (active); in assay [3] (at 50.0 µM) it was 99.4% (active); in assay [4] (setting [7]) it was 2%; in assay [4] (setting [8]), 82% (active); in assay [4] (at 50.0 µM), 31.1%. The growth inhibition in assay [5] (setting [7]) is 11%; in assay [5] (setting [8]), 98% (active); in assay [5] (at 50.0 µM) it was 99.1% (active); in assay [6] (setting [7]) it was 36%; in assay [6] (setting [8]) it was 98% (active); in assay [6] (at 50.0 µM), 99% (active).
